Screens: PubChem, several laboratories
Sampled rows, rich in hits. Any-hit rate of the full collection: about 2.7%.
NadD block: inhibitors of S. aureus NadD, primary screen, biochemical, colorimetric, uHTS | inhibition, % at 20 µM | purified NadD enzyme, colorimetric absorbance read-out | Nicotinate-nucleotide adenylyltransferase NadD (Staphylococcus aureus N315) | 360,000 tested, 0.78% active; in the data active = inhibition above about 26%
bovine MsrA act: bovine MsrA enzyme activators, primary screen, biochemical, absorbance, HTS; Methionine sulfoxide reductase A (Bos taurus); purified bovine MsrA, absorbance read-out; activation, % at 10.6 µM; 360,000 tested, 0.3% active; AID 602163, 2012; in the data active = activation above about 7.5%
MsrA inhibitor: bovine MsrA enzyme inhibitors, primary screen, biochemical, absorbance, HTS; Methionine sulfoxide reductase A (Bos taurus); inhibition, % at 15.5 µM; purified bovine MsrA, absorbance read-out; 360,000 tested, 0.75% active; in the data active = inhibition above about 4.5%
rCAG RNA binder: binders of r(CAG) RNA repeats, primary screen, biochemical, fluorescence; r(CAG) RNA repeat, TO-PRO-1 dye displacement fluorescence; inhibition, % at 3 µM; 370,000 tested, 1.3% active;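 active = inhibition above the plate cutoff, the mean of all test compounds on that plate plus 3 SD, cut at about 35% in these data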;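 note: higher means more dye released from RNA so lower well fluorescence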
rCAG bind conf: small molecules binding CAG repeat RNA – biochemical, fluorescence, confirmation; shares compounds with rCAG RNA binder; r(CAG) RNA repeat, TO-PRO-1 dye displacement fluorescence; inhibition, % at 3 µM; 4,300 tested, 70% active;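 active = inhibition above a per-plate cutoff, the mean inhibition of sample wells plus 3 SD, cut at about 35% in these data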;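 note: loss of TO-PRO-1 fluorescence as compound displaces dye from 1x1 AA loop RNA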
DNA CAG counter: displacement of TO-PRO-1 from CAG DNA duplex, counter-screen for rCAG RNA repeat binder project, biochemical, fluorescence, TO-PRO-1 dye, d(CAG) DNA oligo; inhibition, % at 3 µM; d(CAG) DNA oligo TO-PRO-1 dye displacement; shares compounds with rCAG RNA binder; 4,300 tested, 94% active;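 active = inhibition above its plate's cutoff, the mean test-well inhibition plus 3 SD, cut at about 4.8% in these data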;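 note: hits displace the dye from DNA and so lower well fluorescence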
dCAG dye DR: inhibitors of DNA CAG/GTC TO-PRO-1 complex, dose response, counter-screen for rCAG RNA repeat binder project, biochemical, fluorescence, TO-PRO-1 dye; shares compounds with rCAG RNA binder; DNA CAG/GTC duplex TO-PRO-1 dye displacement fluorescence; IC50, µM; 250 tested, 20% active; in the data active = IC50 below about 10 µM
A number is an active result; 0 = inactive; - = not tested or not shown.

SMILES | NadD block | bovine MsrA act | MsrA inhibitor | rCAG RNA binder | rCAG bind conf | DNA CAG counter | others
CCCCn1c(N)c(N(CC(C)C)C(=O)CSC(C)C(=O)Nc2cc(C)on2)c(=O)[nH]c1=O (stereo unspecified) | 0 | 0 | 0 | 0 | - | -
Cc1nnc(SCC(=O)N2CCN(c3ccccc3F)CC2)n1C1CC1 | 0 | 0 | 0 | 0 | - | -
O=Cc1cnc(N2CCN(Cc3ccccc3)CC2)s1 | 0 | 0 | 0 | 0 | - | -
O=C1[C@@H](C2CC2)[C@@H]2c3ccccc3C=NN2[C@@H]2c3ccccc3C=NN12 | - | - | - | 0 | - | -
Cc1c(C)n(Cc2ccc(F)cc2)c2ccc(C(=O)NCCN3CCOCC3)cc12 | 0 | 0 | 0 | 0 | - | -
COCCCN=C1NN=C(c2cc(C)n(-c3ccccc3F)c2C)CS1 | 0 | 0 | 0 | 0 | - | -
CCOc1ccc(/C=N/N(C)c2ccccc2)cc1OC | 0 | 0 | 0 | 0 | - | -
O=C(N/N=C/c1ccco1)c1cc(-c2ccccc2)nc2ccccc12 | 0 | 0 | 0 | 0 | - | -
Cc1ccc(S(=O)(=O)NC(=O)c2ccc(-c3ccc(C)c4ccccc34)o2)cc1 | 0 | 0 | 0 | 77 | 73 | 28 | dCAG dye DR=8.4
COc1ccc2oc(-c3ccco3)cc(=O)c2c1 | 0 | 0 | 0 | 0 | - | -
COc1ccc(C2C(C#N)=C(N)N(c3sc4c(c3C#N)CCCC4)C3=C2C(=O)CC(C)(C)C3)cc1 (stereo unspecified) | 0 | 0 | - | - | - | -
COc1cccc(C(=O)NNC2OC(CO)C(O)C2O)c1 (stereo unspecified) | 0 | 0 | 0 | 0 | - | -
CC1=NN(c2nc(-c3ccc(C#N)cc3)cs2)C(=O)C1 | - | - | 0 | 0 | - | -
OCCNc1nc2nonc2nc1NCCO | 0 | 0 | 0 | 0 | - | -
Cc1ccc(CCNC(=O)C2CCC(=O)N(Cc3cccc(F)c3)C2)cc1 (stereo unspecified) | 0 | 0 | 0 | 0 | - | -
CC[C@]12c3[nH]c4cc(-c5ccco5)ccc4c3CCN1C(=O)[C@@H](CC(=O)NCC13CC4CC(CC(C4)C1)C3)C[C@@H]2C(=O)N1CCN(C(=O)C2CC2)CC1 | 0 | 0 | 0 | 0 | - | -
COc1cc(NC(=O)Cn2cnc(S(=O)(=O)N3CCC(C)CC3)c2)cc(OC)c1OC | 0 | 0 | 0 | 0 | - | -
O=C(/C=C/c1ccco1)Nc1ccc2nn(-c3ccccc3)nc2c1 | 0 | 0 | 0 | 39.9 | 0 | 12.8
CCCCSCCCNC(=O)Nc1ccc(C)c(C)c1 | 0 | 0 | 0 | 0 | - | -
O=C1CC(c2ccccc2)=NN1c1nc(-c2ccccc2)cs1 | 0 | 0 | 0 | 65 | 0 | 15
Cc1csc(NC(=O)c2ccc(Cl)nc2)n1 | 0 | 0 | 0 | 0 | - | -
Cc1cc(/C=C2\SC(=S)NC2=O)c(C)n1C1CC1 | 0 | 0 | 0 | 35.9 | 0 | 7.1
Cc1cc(C)n2c(SC/C(O)=C(\C#N)c3nc4ccccc4[nH]3)nnc2n1 | 0 | 0 | 0 | 37 | 37 | 17
Cn1c(Cc2cccs2)nnc1SCC(=O)Nc1ccc2cn[nH]c2c1 | - | - | - | 0 | - | -
Cc1cccc(Nc2nnc(SCC(O)=C(C#N)c3nc4ccccc4[nH]3)s2)c1 | 0 | 0 | 0 | 42 | 48 | 24
SMILES | NadD block | bovine MsrA act | MsrA inhibitor | rCAG RNA binder | rCAG bind conf | DNA CAG counter | others
CCOc1ccc(NC(=O)c2ccccc2NS(=O)(=O)c2ccc(F)cc2)c([N+](=O)[O-])c1 | 0 | 0 | 0 | 72 | 73 | 36
N#C/C(=C(/O)COC(=O)c1ccc(C#N)cc1)c1nc2ccccc2s1 | 0 | 0 | 0 | 38 | 40 | 17
COc1ccc(S(=O)(=O)N2CCN(CC(=O)NC(Cc3ccccc3)C(C)=O)CC2)cc1 (stereo unspecified) | 0 | 0 | 0 | 0 | - | -
COc1cc(C2c3c([nH]c(=O)[nH]c3=O)Nc3ccc4ccccc4c32)ccc1O (stereo unspecified) | 0 | 0 | 0 | 42.8 | 0 | 8.2
CC1CCN(C(=O)c2ccc(S(=O)(=O)NCc3ccco3)cc2)CC1 | 0 | 0 | 0 | 0 | - | -
OC(c1cccc(Cl)c1)c1nc(-c2cc3ccccc3o2)cs1 (stereo unspecified) | 0 | 0 | 0 | 0 | - | -
COc1cc(/C=C2\SC(=S)N(C(Cc3ccccc3)C(=O)O)C2=O)ccc1O (stereo unspecified) | 0 | 0 | 0 | 45.4 | 0 | 7.9
O=C(O)c1cc(-c2cccc(Cl)c2)nc2nc(N3CCCCC3)sc12 | 0 | 0 | 0 | 46 | 47 | 12 | dCAG dye DR=0
Cc1cc(C(C)(C)C)cc(C)c1S(=O)(=O)N1CCN(C(=O)c2cc([N+](=O)[O-])c[nH]c2=O)CC1 | 0 | 0 | 0 | 35.3 | 54.0 | 18.5
COC(=O)c1c(NC(=O)/C=C/C(=O)O)sc(C)c1-c1ccc(C(C)C)cc1 | 0 | 0 | 0 | 51.9 | 51.3 | 15.8
O=C(c1ccccc1F)N1CCN(c2ccc([N+](=O)[O-])c3ncccc23)CC1 | 0 | 0 | 0 | 0 | - | -
COc1ccc(NS(=O)(=O)c2ccc3c(c2)[C@H]2C=CC[C@H]2[C@@H](c2ccc(C(=O)O)cc2)N3)cc1 | 30.0 | 0 | 0 | 95.5 | 91.9 | 67.2
O=[N+]([O-])c1ccc(N/N=C/c2c[nH]c3ccccc23)cc1 | 0 | 0 | 0 | 56 | 0 | 20
Cc1ccc(NC(=O)CN2C(=O)NC(C)(C3CC3)C2=O)c(C)c1 (stereo unspecified) | 0 | 0 | 0 | 0 | - | -
O=[N+]([O-])c1ccccc1N/N=C/c1c[nH]c2ccccc12 | 0 | 0 | 0 | 37 | 0 | 16
CN1C(=O)/C(=C2\SC(=S)N(C(CCC(=O)O)C(=O)O)C2=O)c2ccccc21 (stereo unspecified) | 0 | 0 | 0 | 0 | - | -
COc1ccc(NS(=O)(=O)c2ccc(NS(=O)(=O)c3ccc(SC)cc3)cc2)c(OC)c1 | 0 | 0 | 0 | 38 | 43 | 13
Cc1ccc(S(=O)(=O)NC(=O)C2(C)CCN2C(=O)Cc2ccc(-c3ccccc3)cc2)cc1 (stereo unspecified) | 0 | 0 | 0 | 58 | 53 | 15
Cc1cn([C@H]2C[C@H](O)[C@@H](/C=C/C(=O)NCCc3ccc4ccccc4c3)O2)c(=O)[nH]c1=O | 0 | 0 | 0 | 0 | - | -
COc1cc(/C=N/NC(=O)C(Cc2c[nH]c3ccccc23)NC(=O)OCC(C)C)cc([N+](=O)[O-])c1O (stereo unspecified) | 0 | 0 | 0 | 56.6 | 68.8 | 24.7
CC(C)(C)c1ccc(CC(=O)N2CCC2(C)C(=O)NS(=O)(=O)c2ccc(Cl)cc2)cc1 (stereo unspecified) | 0 | 0 | 0 | 37 | 52 | 17
CCOc1ccc(/C=C2\SC(=S)N(NS(=O)(=O)c3ccc(C)cc3)C2=O)cc1OC | 0 | 0 | 0 | 83 | 76 | 41
